Results filed as inconclusive are left out. A call without a number means that no potency is given here. Active and inactive are the calls of the source. The call rests on the fitted dose curve; in most records, active means well fitted curve in the direction sought with a large enough effect; inconclusive means small, poorly fitted or top-dose-only effect, or another doubt; inactive means no such curve, though single readings can be large; an effect the other way counts as inactive or inconclusive.
What was measured:
[1] = qHTS assay for measurement of the activity of small molecule inhibitors on Zika virus induced Caspase-3 activity in human astrocytoma cells (AID 1224859); settings: SNB-19 ZIKV-induced caspase-3/7, luminescence, 6 h; series mostly up to 45.7 µM
In short: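 Human SNB-19 astrocytoma cells in RPMI 1640 with 10% FBS receive compound one hour ahead of Zika virus at 2 FFU/cell. After 6 h infection, caspase-3/7 activity is detected by Caspase-Glo luminescence.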

[2] = qHTS Screen of the MIPE 4.0 Collection Against Ewings Sarcoma (EW8) (AID 1259255); settings: EW8 Ewing sarcoma viability, CellTiter-Glo, 48 h; series mostly up to 45.8 µM; further: potency means the concentration at half of the fitted maximal effect; nearly all actives have a fitted effect of over 35% in size
In short: (§1)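 Cells plated in serum-containing RPMI (5% FBS) and treated with compound dilutions for 48 h. Readout luminescent viability; normalization relied on vehicle (no inhibition) and media-only columns (full inhibition).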

[3] = Identifying Small Molecule Inhibitors of Pancreatic Cancer Stem Cells (A2780, Spheroid) (AID 1259357); settings: Potency: A2780 spheroid viability; series mostly up to 46.1 µM; further: potency means the concentration at half of the fitted maximal effect;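 further: spheroids pre-formed over 14 days in stem cell medium on hydrogel; compound exposure lasted 48 h before the ATP luminescence read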
In short: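 Viability is scored by CellTiter-Glo luminescence 48 h after dosing, expressed as percent activity against vehicle and no-cell references. Spheroid formats rely on cells cultured 14 days in stem cell media beforehand.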

[4] = qHTS Screen of the MIPE 4.0 Collection Against Ewings Sarcoma (TC32) (AID 1259256); settings: TC32 Ewing sarcoma viability, CellTiter-Glo, 48 h; series mostly up to 45.8 µM; further: potency means the concentration at half of the fitted maximal effect; nearly all actives have a fitted effect of over 45% in size
In short: as §1

[5] = Identifying Small Molecule Inhibitors of Pancreatic Cancer Stem Cells (SN12C, Adherent) (AID 1259358); settings: viability/growth inhibition; series mostly up to 46.1 µM;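 further: cell survival measured after 48 h of compound exposure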; further: potency means the concentration at half of the fitted maximal effect
In short: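 Pre-formed 14-day tumor spheroids or adherent cells dosed and incubated 48 h, 37C, 5% CO2. Viability assessed by CellTiter-Glo.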

[6] = qHTS assay to identify small molecule inhibitors of chordoma cells - UCH-2 (AID 1259356); settings: UCH-2 chordoma viability, CellTiter-Glo ATP luminescence, 48 h; series mostly up to 46.1 µM
[7] = qHTS Screen of the MIPE 4.0 Collection Against Ewings Sarcoma (TC71) (AID 1259253); settings: TC71 Ewing sarcoma viability, CellTiter-Glo, 48 h; series mostly up to 45.8 µM; further: potency means the concentration at half of the fitted maximal effect; nearly all actives have a fitted effect of over 40% in size
In short: as §1

[8] = qHTS assay to identify small molecule inhibitors of chordoma cells - UCH-1 (AID 1259355); settings: UCH-1 chordoma viability, CellTiter-Glo, 48 h, combination, with auranofin plus four topoisomerase inhibitors; series mostly up to 46.1 µM; further: nearly all actives have a fitted effect of over 55% in size
In short: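 800 cells/well, overnight attach; compounds pinned at 15 concs, then auranofin/camptothecin/doxorubicin/rubitecan/topotecan combo added; 48hr 37 C, 5% CO2; CellTiter-Glo, 30min RT, luminescence.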

[9] = qHTS Screen of the MIPE 4.0 Collection Against Ewings Sarcoma (RDES) (AID 1259252); settings: RD-ES Ewing sarcoma viability, CellTiter-Glo, 48 h; series mostly up to 45.8 µM; further: potency means the concentration at half of the fitted maximal effect; nearly all actives have a fitted effect of over 35% in size
In short: as §1

For `CN(C)c1ccc(Nc2nc(N)n(C(=O)c3c(F)cccc3F)n2)cc1`, the Potency [1] was “inactive”, the Potency [2] was 132 nM (active) and the Potency [3] was 18700 nM (active).
For `Cn1cc(-c2ccc3nnc(C(F)(F)c4ccc5ncccc5c4)n3n2)cn1`, the Potency [1] was “inactive”, the Potency [4] was 833 nM (active) and the Potency [5] was “inactive”.
For `N#Cc1ccc(C(c2ccc(C#N)cc2)n2cncn2)cc1`, the Potency [1] was “inactive”, the Potency [4] was 14800 nM (active) and the outcome [6] was “inactive”. The Potency [3] was “inactive” and the Potency [5] was “inactive”.
In the case of `C[C@]12CCC(=O)C=C1CC[C@@H]1[C@@H]2[C@@H](O)C[C@@]2(C)[C@H]1CC[C@]2(O)C(=O)CO`, the Potency [1] is reported as “inactive” and the Potency [3] is reported as “inactive”.
For `O=C1[C@H](Cc2ccc(O)cc2)N2C(=O)CCN(C(=O)NCc3ccccc3)[C@H]2CN1Cc1cccc2ccccc12`, the Potency [1] was “inactive”, the Potency [7] was 2960 nM (active) and the Potency [4] was 1870 nM (active). For the same compound, the Potency [5] was 16600 nM (active).
With `Cc1cc(C=c2sc3nc4ccccc4n3c2=O)c(C)n1-c1ccccc1` the Potency [1] was “inactive” and the Potency [5] was “inactive”.
With `CCCc1nc2c(C)cc(-c3nc4ccccc4n3C)cc2n1Cc1ccc(-c2ccccc2C(=O)O)cc1` the Potency [1] was “inactive”, the Potency [8] was “inactive” and the outcome [6] was “inactive”. The Potency [3] was “inactive”.
In the case of `CCc1cc(Nc2nccc(-c3c(-c4ccc(OC)c(C(=O)Nc5c(F)cccc5F)c4)nc4ccccn34)n2)c(OC)cc1N1CCC(N2CCN(S(C)(=O)=O)CC2)CC1`, the Potency [1] is reported as “inactive”, the Potency [7] is reported as 18700 nM (active) and the Potency [4] is reported as 16600 nM (active). For the same compound, the Potency [5] was “inactive”.
In the case of `COc1cccc2cc(-c3nc(C4CCC(C(=O)O)CC4)n4ncnc(N)c34)[nH]c12` (configuration not stated), the Potency [9] is reported as 833 nM (active), the Potency [7] is reported as 662 nM (active) and the Potency [2] is reported as 526 nM (active). The Potency [4] was 526 nM (active) and the Potency [5] was 833 nM (active).

— PubChem BioAssay (NCATS)
